IDE exosite inh = displaces the probe from the exo-site of human IDE; z-score at 20 µM; 17,000 tested, 6.3% active; purified IDE, FL-6b probe fluorescence polarization; stronger effect = lower value; P14735;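 active = z-score of -3 or lower, meaning strong loss of probe binding signal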;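 also: His-tagged human IDE residues 42-1019 made in E. coli with 30 nM FL-6b probe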
Target sequence (P14735 42-1019 limits assumed): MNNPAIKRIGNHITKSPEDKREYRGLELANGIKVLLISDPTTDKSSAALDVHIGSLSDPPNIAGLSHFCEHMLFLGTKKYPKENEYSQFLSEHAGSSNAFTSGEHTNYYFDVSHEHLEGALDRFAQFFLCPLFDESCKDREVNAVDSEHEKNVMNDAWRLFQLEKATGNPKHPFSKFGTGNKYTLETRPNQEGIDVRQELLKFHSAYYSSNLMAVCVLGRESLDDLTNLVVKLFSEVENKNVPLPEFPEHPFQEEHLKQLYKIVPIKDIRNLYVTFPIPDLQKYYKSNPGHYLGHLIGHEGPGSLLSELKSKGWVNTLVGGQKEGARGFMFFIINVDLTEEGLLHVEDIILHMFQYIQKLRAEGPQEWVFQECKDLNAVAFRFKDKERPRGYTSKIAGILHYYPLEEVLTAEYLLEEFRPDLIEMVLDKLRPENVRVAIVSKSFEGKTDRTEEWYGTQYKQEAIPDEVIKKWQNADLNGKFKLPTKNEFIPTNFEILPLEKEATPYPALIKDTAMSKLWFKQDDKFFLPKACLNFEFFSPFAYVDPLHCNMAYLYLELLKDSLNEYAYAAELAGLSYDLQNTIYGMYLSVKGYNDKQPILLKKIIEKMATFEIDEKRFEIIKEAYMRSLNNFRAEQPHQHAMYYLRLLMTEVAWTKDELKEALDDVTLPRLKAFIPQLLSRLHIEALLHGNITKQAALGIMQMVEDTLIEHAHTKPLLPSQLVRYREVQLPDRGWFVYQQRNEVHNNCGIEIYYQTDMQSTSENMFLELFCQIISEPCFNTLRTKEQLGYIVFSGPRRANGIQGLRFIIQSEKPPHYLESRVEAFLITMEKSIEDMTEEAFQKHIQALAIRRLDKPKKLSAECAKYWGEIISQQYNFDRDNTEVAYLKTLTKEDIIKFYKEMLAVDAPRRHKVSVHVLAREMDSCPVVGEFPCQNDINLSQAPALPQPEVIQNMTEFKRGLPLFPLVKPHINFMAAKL
Each line names hits and unclear results; the compound was inactive in the other large screens; ! = not confirmed by another sample. The entries come from a sample that favours hits as a whole.

COCC#Cc1ccc([C@@H]2[C@H](CO)N3CCCCN(C(=O)COC)C[C@@H]23)cc1	none
C/C=C/c1ccccc1[C@@H]1[C@@H](C#N)N(c2nc(CC)cs2)[C@H]1CO	none
COc1ccc2c3c([nH]c2c1)[C@@H](CO)N(Cc1nccs1)CC31CN(Cc2ccncc2)C1	IDE exosite inh -3.2
COc1ccccc1-c1ccccc1[C@H]1[C@@H](C#N)N(C(=O)C2CC2)[C@@H]1CO	none
O=C(C[C@@H]1CC[C@@H]2[C@H](COC[C@@H](O)CN2C(=O)c2cnccn2)O1)NCc1ccc(Cl)cc1	none
CCCC(=O)Nc1ccc2c(c1)C(=O)N(C)C[C@H](OC)[C@@H](C)CN(C(=O)c1ccccn1)[C@@H](C)CO2	none
COCC(=O)NC[C@H]1[C@H](c2ccc(-c3ccccc3)cc2)[C@@H](CO)N1C(C)=O	none
CCC(=O)N1CC2(C1)CN(Cc1cccc(Cl)c1)[C@@H](CO)c1[nH]c3cc(OC)ccc3c12	IDE exosite inh -3.3
OC[C@@H]1[C@@H](c2ccc(/C=C/c3ccccc3)cc2)[C@@H]2CN(Cc3ccncc3)CCCCN12	IDE exosite inh -4.98
COc1ccccc1NC(=O)N1CCCCN2[C@H](CO)[C@H](c3ccc(C#Cc4ccccc4)cc3)[C@H]2C1	none
COc1ccccc1NC(=O)N1CCCCN2[C@H](CO)[C@@H](c3ccc(-c4cccc(C)c4)cc3)[C@@H]2C1	none
COc1ccccc1-c1ccc([C@H]2[C@@H](CO)N(C(=O)c3cccc(F)c3)[C@H]2C#N)cc1	IDE exosite inh -4.2
COC(=O)C[C@H]1C[C@@H]2c3cc(NC(=O)C4CCOCC4)ccc3O[C@@H]2[C@@H](CO)O1	none
COc1ccccc1-c1ccc([C@H]2[C@@H](CO)N(C(=O)NC3CCCCC3)[C@H]2C#N)cc1	IDE exosite inh -6.89
Cc1ccccc1S(=O)(=O)N1CC(=O)N2[C@@H](CO)[C@@H](c3ccc(C#CCC4CCCC4)cc3)[C@@H]2C1	none
CCC(=O)N1CC(=O)N2[C@@H](CO)[C@@H](c3ccc(-c4ccccc4F)cc3)[C@@H]2C1	IDE exosite inh -5.6
N#Cc1cccc(-c2ccc([C@H]3[C@@H](CO)N4CCCCN(C(=O)Nc5ccc(F)cc5)C[C@H]34)cc2)c1	none
O=C([C@@H]1[C@@H](CO)[C@@H]2Cn3c(cccc3=O)[C@@H]2N1C(=O)CC1CC1)N1CCc2ccccc2C1	none
COc1ccc2c3c([nH]c2c1)[C@@H](CO)N(C(=O)NC(C)C)CC31CCN(C(=O)C2CCCCC2)CC1	none
CCS(=O)(=O)N1CC(=O)N2[C@H](CO)[C@@H](c3ccc(C4=CCCCC4)cc3)[C@@H]2C1	none
COc1ccc(-c2ccc([C@@H]3[C@@H](CO)N(C(=O)C4CCCCC4)[C@H]3C#N)cc2)cc1	none
OC[C@H]1[C@H](c2ccc(C#Cc3ccccc3)cc2)[C@H]2CN(CC3CCOCC3)CCCCN21	none
COc1ccc(C#Cc2ccc([C@@H]3[C@@H](CO)N4C(=O)CN(C(=O)C5CCOCC5)C[C@H]34)cc2)cc1	none
Cn1cnc(S(=O)(=O)N2CCCCN3[C@H](CO)[C@H](c4ccc(-c5cccc(F)c5)cc4)[C@H]3C2)c1	none
CCCC#Cc1ccc([C@H]2[C@H](CO)N3CCCCN(C(=O)NC4CCCC4)C[C@@H]23)cc1	IDE exosite inh -8.2
CCS(=O)(=O)N1CC(=O)N2[C@H](CO)[C@@H](c3ccc(-c4ccc(F)cc4)cc3)[C@H]2C1	none
COc1cccc(-c2ccc([C@H]3[C@H]4CN(C(=O)NC(C)C)CCCCN4[C@H]3CO)cc2)c1	IDE exosite inh -10
O=C(C[C@@H]1CC[C@H]2[C@@H](COC[C@H](O)CN2C(=O)Nc2ccc(Cl)cc2)O1)NCC1CCCCC1	none
Cc1ccccc1S(=O)(=O)N1CCCCN2[C@@H](CO)[C@H](c3ccc(-c4cncnc4)cc3)[C@@H]2C1	none
C/C=C/c1ccc([C@H]2[C@H](CO)N(C(=O)CC)[C@H]2CNC(=O)CC)cc1	none
CO[C@H]1CN(C)C(=O)c2cc(NC(=O)c3cnccn3)ccc2OC[C@@H](C)NC[C@@H]1C	none
COc1ccccc1NC(=O)N1CCCCN2[C@H](C1)[C@H](c1ccc(-c3cccc(C)c3)cc1)[C@@H]2CO	none
CO[C@@H]1CN(C)C(=O)c2cc(NC(=O)c3ccc(Oc4ccccc4)cc3)ccc2OC[C@H](C)NC[C@H]1C	IDE exosite inh -7.6
COc1cccc(-c2ccc([C@@H]3[C@H](CO)N4CCCCN(C(=O)NC(C)C)C[C@@H]34)cc2)c1	IDE exosite inh -6.5
O=C(c1ccccn1)N1CC(=O)N2[C@H](CO)[C@H](c3ccc(C#CC4CCCC4)cc3)[C@@H]2C1	none
O=C(c1ccncc1)N1CC(=O)N2[C@@H](CO)[C@@H](c3ccc(-c4ccccc4)cc3)[C@@H]2C1	none
C/C=C/c1ccc([C@@H]2[C@H]3CN(S(=O)(=O)c4ccc(OC)cc4)CCCCN3[C@H]2CO)cc1	none
COc1ccc(-c2ccc([C@@H]3[C@@H](CO)N(C(=O)C4CCCC4)[C@H]3C#N)cc2)cc1	none
COc1ccc(C#Cc2ccc([C@H]3[C@@H](CO)N4C(=O)CN(C(=O)C5CCOCC5)C[C@H]34)cc2)cc1	none
CCS(=O)(=O)N1CC(=O)N2[C@H](CO)[C@@H](c3ccc(C#Cc4ccc(F)cc4)cc3)[C@H]2C1	none
O=C(c1cnccn1)N1CC(=O)N2[C@H](C1)[C@H](c1ccc(C#CCc3ccccc3)cc1)[C@@H]2CO	none
COc1ccc(-c2ccc([C@H]3[C@H]4CN(C(=O)Cc5ccccn5)CC(=O)N4[C@H]3CO)cc2)cc1	none
O=C(c1ccc2c(c1)OCO2)N1C[C@@H]2[C@H](c3ccccc31)[C@H](CO)N2C(=O)CC1CC1	none
O=C(C1CCCCC1)N1CC(=O)N2[C@@H](CO)[C@@H](c3ccc(Br)cc3)[C@@H]2C1	none
COc1cccc(C#Cc2ccc([C@H]3[C@@H](CO)N4C(=O)CN(C(C)=O)C[C@@H]34)cc2)c1	IDE exosite inh -5.05
OC[C@H]1[C@@H](c2ccc(-c3ccccc3F)cc2)[C@@H]2CN(Cc3cncnc3)CCCCN12	none
COCC(=O)N1[C@@H](C#N)[C@H](c2ccccc2-c2ccccc2)[C@@H]1CO	none
N#C[C@H]1N[C@H](CO)[C@H]1c1ccc(-c2ccccc2F)cc1	none
CCCC(=O)N1CC2(C1)CN(C(=O)Nc1cccc(F)c1)[C@H](CO)c1c2c2ccc(OC)cc2n1C	none
COc1ccc(CN2CC3(CN(C(=O)Cc4ccccc4)C3)c3c([nH]c4cc(OC)ccc34)[C@@H]2CO)cc1	none
CCS(=O)(=O)Nc1ccc2c(c1)C(=O)N(C)[C@@H]1CC[C@@H](CC(=O)NCc3ccc(OC)cc3)O[C@H]1CO2	none
Cn1cnc(S(=O)(=O)N2CCCCN3[C@H](CO)[C@@H](c4ccc(-c5ccccc5)cc4)[C@H]3C2)c1	none
CC(=O)N1[C@H](CO)[C@H](c2ccccc2)[C@@H]1CN(C(=O)c1ccccc1)C(C)C	none
Cc1cccc(-c2ccc([C@@H]3[C@H]4CN(CCC(F)(F)F)CCCCN4[C@H]3CO)cc2)c1	none
Cc1cccc(-c2ccc([C@@H]3[C@@H](CO)N4CCCCN(Cc5ccncc5)C[C@@H]34)cc2)c1	IDE exosite inh -4.9
O=C(Cc1ccncc1)N1C[C@@H]2N[C@H](C1)C2c1ccc(/C=C/c2ccccc2)cc1 (some centres not stated)	IDE exosite inh -4.6!
C[C@H](CO)N1C[C@H](C)[C@@H](CN(C)C(=O)Nc2ccc(F)cc2)Oc2c(cccc2N(C)C)C1=O	none
COCCN(C[C@@H]1N[C@@H](CO)[C@@H]1c1ccc(-c2cccnc2)cc1)C(C)=O	none
Cc1ccc(-c2ccc([C@H]3[C@H](CO)N4C(=O)CN(C(=O)Cc5ccccn5)C[C@@H]34)cc2)cc1	none

High-throughput results deposited in PubChem by Broad Institute.
